Laboratory results from the supplement of paper PMC11732987, “Enantioselective OTUD7B fragment discovery through chemoproteomics screening and high-throughput optimisation” (Communications Chemistry, 2025).
A number with no mark means an inactive call.

Molecular target: T1, USP38 (UniProt Q8NB14)
T1 sequence (whole entry): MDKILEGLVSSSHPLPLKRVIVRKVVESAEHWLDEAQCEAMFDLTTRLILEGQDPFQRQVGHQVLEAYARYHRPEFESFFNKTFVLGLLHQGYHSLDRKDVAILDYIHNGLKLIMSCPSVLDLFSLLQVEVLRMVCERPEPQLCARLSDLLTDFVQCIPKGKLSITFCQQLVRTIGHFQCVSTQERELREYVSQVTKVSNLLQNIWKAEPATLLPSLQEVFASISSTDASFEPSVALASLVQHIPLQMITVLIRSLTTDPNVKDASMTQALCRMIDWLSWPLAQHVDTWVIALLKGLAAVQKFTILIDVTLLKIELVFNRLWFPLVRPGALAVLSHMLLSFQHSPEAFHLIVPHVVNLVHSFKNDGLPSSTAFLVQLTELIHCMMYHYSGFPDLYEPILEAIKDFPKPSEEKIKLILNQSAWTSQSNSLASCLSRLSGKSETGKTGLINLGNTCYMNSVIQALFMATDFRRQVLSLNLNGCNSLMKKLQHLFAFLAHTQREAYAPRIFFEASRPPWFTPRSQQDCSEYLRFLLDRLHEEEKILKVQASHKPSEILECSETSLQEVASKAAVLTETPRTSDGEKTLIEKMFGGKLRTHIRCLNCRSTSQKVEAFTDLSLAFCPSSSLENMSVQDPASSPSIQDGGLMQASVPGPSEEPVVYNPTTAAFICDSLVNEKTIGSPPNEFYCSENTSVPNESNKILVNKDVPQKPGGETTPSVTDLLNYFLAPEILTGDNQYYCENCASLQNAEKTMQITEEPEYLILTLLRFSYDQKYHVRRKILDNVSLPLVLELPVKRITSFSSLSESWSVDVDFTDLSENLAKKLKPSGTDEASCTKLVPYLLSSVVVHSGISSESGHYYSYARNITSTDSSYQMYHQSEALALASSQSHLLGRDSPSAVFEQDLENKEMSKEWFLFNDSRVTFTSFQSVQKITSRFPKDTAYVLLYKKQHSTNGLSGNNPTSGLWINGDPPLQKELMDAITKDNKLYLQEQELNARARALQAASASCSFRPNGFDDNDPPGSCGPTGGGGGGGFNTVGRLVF
Assay: log2 ratio of Biotin-Ahx-Ub-VS probe labelling (compound/DMSO); higher = less target engagement, active = hit call of the paper (q ≤ 0.05, log2 ratio ≤ -1)
Conditions: compound concentration: 50uM; treatment time: 3 h
Protocol: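 Round 2 competitive ABPP in HEK293T lysate. Purified HTC-D2B compounds were tested at 50 and 200 µM for 3 h, followed by Biotin-Ahx-Ub-VS enrichment and diaPASEF LC-MS/MS. Values are the average log2 ratio (compound/DMSO) from an unpaired t-test (n=3 treated, n=26 DMSO).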

Structure (SMILES)	log2 ratio of Biotin-Ahx-Ub-VS probe labelling
O=C(CCl)NC1CCCc2ccccc21 (stereo unspecified)	0.0146
O=C(CCl)NC1CCOc2ccc(Cl)cc21 (stereo unspecified)	0.126
O=C(CCl)N1CCc2cc(Cl)c(Cl)cc2C1	0.253
CCCC1c2cc(OC)c(OC)cc2CCN1C(=O)CCl (stereo unspecified)	-0.184
O=C(CCl)NC1CCSc2ccccc21 (stereo unspecified)	0.05
O=C(CCl)N1Cc2sccc2C(O)C1 (stereo unspecified)	0.173
O=C(CCl)N[C@H]1CCCc2ccccc21	0.0645
COc1ccc(CN(C)C(=O)CCl)cc1	0.023
CN(Cc1ccccc1)C(=O)CCl	-0.0215
O=C(CCl)NC(c1cccs1)C1CCCC1 (stereo unspecified)	0.192
CCC1c2cc(Cl)c(OC)cc2CCN1C(=O)CCl (stereo unspecified)	0.207
COc1cccc(CN(CCCc2ccccc2)C(=O)CCl)c1	-0.105
Cl.Cl.O=C(CCl)N1CCc2nc(N3CCN(c4ccc(F)cc4)CC3)ncc2C1	0.202
O=C(CCl)N1CCc2nc(-c3ccccc3)ncc2C1	0.272
O=C(CCl)N1CCc2nocc2C1	-0.0321
Cc1ccccc1COc1cccc(CN(C)C(=O)CCl)c1	-0.192
CN(Cc1cccc(Br)c1)C(=O)CCl	0.171
O=C(CCl)N1CCc2scc(Br)c2C1	0.0294

Same assay, conditions: compound concentration: 200uM; treatment time: 3 h

Structure (SMILES)	log2 ratio of Biotin-Ahx-Ub-VS probe labelling
O=C(CCl)NC1CCCc2ccccc21 (stereo unspecified)	-0.162
O=C(CCl)NC1CCOc2ccc(Cl)cc21 (stereo unspecified)	-0.261
O=C(CCl)N1CCc2cc(Cl)c(Cl)cc2C1	-0.962
CCCC1c2cc(OC)c(OC)cc2CCN1C(=O)CCl (stereo unspecified)	-0.48
O=C(CCl)NC1CCSc2ccccc21 (stereo unspecified)	-0.3
O=C(CCl)N1Cc2sccc2C(O)C1 (stereo unspecified)	-0.212
O=C(CCl)N[C@H]1CCCc2ccccc21	-0.252
COc1ccc(CN(C)C(=O)CCl)cc1	-0.826
CN(Cc1ccccc1)C(=O)CCl	-0.641
O=C(CCl)NC(c1cccs1)C1CCCC1 (stereo unspecified)	-0.22
CCC1c2cc(Cl)c(OC)cc2CCN1C(=O)CCl (stereo unspecified)	-0.934
COc1cccc(CN(CCCc2ccccc2)C(=O)CCl)c1	-0.679
Cl.Cl.O=C(CCl)N1CCc2nc(N3CCN(c4ccc(F)cc4)CC3)ncc2C1	-0.918
O=C(CCl)N1CCc2nc(-c3ccccc3)ncc2C1	-0.407
O=C(CCl)N1CCc2nocc2C1	-0.473
Cc1ccccc1COc1cccc(CN(C)C(=O)CCl)c1	-0.383
CN(Cc1cccc(Br)c1)C(=O)CCl	-0.322
O=C(CCl)N1CCc2scc(Br)c2C1	-0.844
